The source of these data is ChEMBL document CHEMBL3988442, “University of Dundee, Small-Polar-MMV Screening Library” (2021).

Structures are written as SMILES. About 13,000 (27%) of roughly 48,000 compounds showed an effect of 50% or more. This is one part of the list.

The test system of this assay is Wolbachia pipientis. The assay can be described thus: Anti-Wolbachia Cell-Based Screen. Also on record: scale not given: in the data most compounds retested in dose-response had high values. To be noted: 5 µM. The format is functional.
Take `CC(=O)NCc1noc2c1CN(Cc1cnn(C)c1)CC2`: the “Percent Effect” value is 0.2145%.
`Cc1ccc2[nH]c(CN3CC[C@@H](N4CCN(C)CC4)[C@H](O)C3)c(C)c2c1`: the “Percent Effect” value amounted to 130.9%.
Regarding `Cc1cc(C)n(-c2cc(N3CCN(C(=O)C(C)(C)C)CC3)nc(C)n2)n1`, the “Percent Effect” value is -2.343%.
On to `COc1ccc(C2CC(=O)Nc3c2nc2n3CCCC2)cc1O` (stereo unspecified), for which the “Percent Effect” value is given as 0.05289%.
Next, `CNC(=O)c1cccc(CCNC2CCSc3ccccc32)c1` (stereo unspecified): -5.556%; `Fc1cccc(CNCC2OCCc3cn(CC4CCOCC4)nc32)c1.O=C(O)C(F)(F)F` (stereo unspecified): -13.58%.
Next, `O=C(O)C(F)(F)F.O=C1COC2(CCN(Cc3ccoc3)CC2)CN1c1ccccc1`: 110.1%; `CN1CC(C(=O)NC(C)(C)C)CC1=O` (stereo unspecified): 0.8346%; `Cc1cc2ncc(CN(C)C)c(C3CCN(C)CC3)n2n1`: 76.44%.
In the case of `CCc1cnc(N2Cc3cnc(C(C)(C)C)nc3C2)nc1`, the “Percent Effect” value is -2.734%.
On to `CCc1nc(CCn2cc(-c3nccn3C)nn2)no1`, for which the “Percent Effect” value is reported as -10.63%.
On to `CCc1ncnc2c1CCN(Cc1ccc(OC)cc1)CC2.O=C(O)C(F)(F)F`, for which the “Percent Effect” value is given as -14.19%.
For `Cc1cnn(CC2CCCN2C(=O)c2csc(C3CC3)n2)c1` (stereo unspecified) the value was 86.35%; for `CN(C)CCn1c([C@H]2CCCO2)cc2cccnc21`, 104.2%.
As to `O=S(=O)(c1cccs1)N1CCC(c2nc(-c3cccs3)no2)CC1`, the “Percent Effect” value was 1.77%.
On to `Cc1nc(C)n(CC2CCCN(CCCc3ccccc3)C2)n1` (stereo unspecified), for which the “Percent Effect” value is given as 82.12%.
`CCC1CN(C(=O)c2ccc(=O)[nH]c2)CCC(=O)N1Cc1ccccc1` (stereo unspecified): the “Percent Effect” value is given as -17.04%.
As for `C[C@@H]1CN(C(=O)CCN2CCOCC2)CC[C@]1(C)O`, the “Percent Effect” value is recorded as -11.44%.
For `Cc1cccc(CSc2ncc(Cl)c(C(=O)O)n2)c1` the value was 112.8%; for `CCC(C)(C)N(C)CCOc1cccc(S(C)(=O)=O)c1`, 103.5%; for `O=C1NC(c2ccccc2)=N[C@@]12CC[C@@H]1CN(Cc3ccncc3)C[C@@H]12`, -3.809%.
As to `CC[C@H]1CN(C(=O)c2cccnc2)CC[C@H]1CC(=O)NC1CC1`, the “Percent Effect” value is recorded as 4.498%.
With `O=C([C@H]1CN(Cc2nccs2)C[C@H]2OCC[C@@H]12)N1CCCC1`, the “Percent Effect” value came to -16.26%.
In the case of `O=C(O)C1(O)CCN(c2ccc3cccc(Cl)c3n2)CC1`, the “Percent Effect” value is listed as 102.6%.
In the case of `CN1CCCc2cc(CNC(=O)c3ccc(NC4CC4)nc3)ccc21`, the “Percent Effect” value is given as -0.6873%.
With `CC(C)c1noc(C2CCCN2S(=O)(=O)Cc2ccc(F)cc2)n1` (stereo unspecified), the “Percent Effect” value is recorded as -21.21%.
As to `O=C(CN1CCOC(Cn2cccn2)C1)NCc1cccs1` (stereo unspecified), the “Percent Effect” value was 2.249%.
In the case of `Cc1noc(C)c1CN1CCc2ncnc(-c3ccncc3)c2CC1.O=C(O)C(F)(F)F.O=C(O)C(F)(F)F`, the “Percent Effect” value is 90.01%.
On to `CC(NC(=O)CCOc1ccccc1Cl)c1nnc2n1CCC2` (stereo unspecified), for which the “Percent Effect” value is listed as 1.83%.
Regarding `CC(=O)N(Cc1noc(C2CC2)n1)C1CCN(Cc2ccccc2)C1` (stereo unspecified), the “Percent Effect” value came out at 96.7%.
Next, `COc1ccc([C@@H]2CN(C(=O)Cc3cccs3)C[C@H]2NC(C)=O)cc1`: 1.079%; `FC(F)Oc1ccccc1CN1CCCC(c2nccn2CC2CC2)C1` (stereo unspecified): -15.63%.
For `CCC(C)CS(=O)(=O)NCCc1csc(N2CCCC2)n1` (stereo unspecified) the value was -21.99%.
For `CS(=O)(=O)N1CCN(C(=O)Cn2ccc3c(Cl)cccc32)CC1`, the “Percent Effect” value is on record as 10.52%.
Next, `O=C(NC1CCS(=O)(=O)C1)c1sccc1OC(F)F` (stereo unspecified): 15.29%.
As for `O=C(c1ccc(=O)[nH]c1)N1CCC(Oc2cccc(C(F)(F)F)c2)CC1`, the “Percent Effect” value worked out at -22.64%.
Next, `O=C(Cn1ccc2ccccc21)Nc1cc(N2CCCC2)ncn1`: -7.456%.
`Cc1nc2cc(=O)[nH]n2c(C)c1CC(=O)Nc1cn[nH]c1`: the “Percent Effect” value is -20.81%.
Regarding `Cc1ccc(N2CCCC(NCc3ccc(C)o3)C2)nn1` (stereo unspecified), the “Percent Effect” value is given as 12.24%.
Turning to `O=C(Nc1cnccn1)[C@@H]1CC[C@@H]2[C@@H](CCN2Cc2nccs2)O1.O=C(O)C(F)(F)F`, the “Percent Effect” value is 114.9%.
`CCCN(Cc1ccccc1)Cn1nc(C)c2c(C)onc2c1=O`: the “Percent Effect” value worked out at 10.45%.
Next, `Cc1csc(N2CCN(C(=O)Cc3ccc(C)s3)CC2)n1`: 9.508%; `O=C(NC1(c2cccc(F)c2)CCOCC1)c1cc[nH]n1`: -5.45%.
As to `CC[C@H]1CN(C(=O)c2cnc(CN3CCCC3)s2)CC[C@@]1(C)O`, the “Percent Effect” value is 12.41%.
With `COc1ccc(C)cc1CN(Cc1ncc(C)o1)C1CCN(C)C1` (stereo unspecified), the “Percent Effect” value turned out to be 18.81%.
For the compound `Cc1cccc(C(=O)N2CCCCC2c2[nH]ncc2S(C)(=O)=O)c1` (stereo unspecified), the “Percent Effect” value stood at 98.38%.
For the compound `NC(=O)CN(CC(=O)NCc1cc(F)cc(F)c1)C1CCCC1`, the “Percent Effect” value is 2.456%.
In the case of `Cc1cc2c(=O)n3c(nc2s1)CCN(Cc1cnc(C)n1C)CC3.Cl`, the “Percent Effect” value came out at 108.4%.
For the compound `FC1(F)CCN(Cc2ccccn2)CC12CCN(c1ncccn1)C2.O=C(O)C(F)(F)F` (stereo unspecified), the “Percent Effect” value is 99.55%.
Consider `O=c1[nH]c(-c2ccccc2F)nc2c1CCNC2`, for which the “Percent Effect” value amounted to -26.1%.
For the compound `COCCN1CC(Nc2nc(C3CCCC3)nc3c2cnn3C)CC1=O` (stereo unspecified), the “Percent Effect” value came out at -0.7638%.
On to `CCC(=O)c1ccc(OCC(=O)NC(C)c2nnn[nH]2)cc1` (stereo unspecified), for which the “Percent Effect” value was -5.336%.
In the case of `CC(C)N1[C@@H](C(=O)NCC2CC2)C[C@@H]2CN(Cc3ccco3)C[C@@H]21`, the “Percent Effect” value is on record as 96.03%.
For `CCc1cnc(CNc2ccc(C(=O)NCc3ccco3)cc2C)o1` the value was 4.048%.
Take `C=C(C)CN(CC)C(=O)c1cc(C)ccc1NS(C)(=O)=O`: the “Percent Effect” value stood at 12.91%.
For `O=C1N(c2ccc(Cl)cc2)Cc2n[nH]c(=O)n21` the value was 3.53%; for `COc1ccc(CNCc2c(C)nc3sc(C)cn23)c(OC)c1OC`, 49.47%.
Consider `Cc1ccc(CN(C)C(=O)CNC(=O)N2CCc3ccccc3C2)o1`, for which the “Percent Effect” value is 79.51%.
`Cc1cc(CNC(=O)C2CCCN2C(=O)OC(C)(C)C)no1` (stereo unspecified): the “Percent Effect” value is reported as -19.91%.
Regarding `CN(Cc1cnn(C)c1)C(=O)NC1CCN(Cc2ccccn2)CC1`, the “Percent Effect” value is recorded as -4.519%.
For `Cc1nc(NC(=O)N(C)Cc2ccoc2)nn1C` the value was -1.976%.
For `Cc1cc(C)c(CNC(=O)NCC2CCCO2)c(=O)[nH]1` (stereo unspecified) the value was -10.27%.
For `COC(=O)c1cccc2nc([C@H]3CCN(Cc4ccccc4C)C3)oc12`, the “Percent Effect” value is listed as 0.4423%.
Regarding `CN1CCC(c2[nH]ncc2S(C)(=O)=O)CC1`, the “Percent Effect” value came out at 125.9%.
Consider `O=c1ccc2c([nH]1)CCN(S(=O)(=O)c1ccc3c(c1)OCCO3)C2`, for which the “Percent Effect” value is listed as 2.836%.
For the compound `CCCn1[nH]cc/c1=N\C(=O)CN1CCn2c(nnc2C2CC2)C1`, the “Percent Effect” value is given as -10.08%.
